# Screening results (PubChem BioAssay)
# hgDAF-12 ag – agonists of H. glycines DAF-12 nuclear receptor. HEK293 GAL4-hgDAF12 UAS-luciferase reporter, agonist luminescence; normalized to butyrate control. activation, % at 6.8 µM. 370,000 tested, 1.8% active;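 active = activation above a cutoff set at the mean of all screened compounds plus 3 SD, cut at about 10% in these data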
# hcDAF-12 act – H. contortus DAF-12 activation, primary screen | HEK293 hcDAF-12 lit1-tk-luc reporter, luminescence; 0% DMSO, 100% Δ7-dafachronic acid | activation, % at 6.8 µM | 370,000 tested, 1.4% active | AID 652067;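 active = activation above the mean of all tested compounds plus 3 SD, cut at about 5.5% in these data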
# DAX1 inh-1 – inhibitors of human orphan nuclear receptor DAX1 (NR0B1). P51843. HEK293 Gal4-DAX1 luciferase reporter, luminescence. inhibition, % at 6.75 µM. 340,000 tested, 0.99% active;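 active = inhibition above the mean over all tested compounds plus 3 SD, cut at about 4.2% in these data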;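 note: inhibition shows as a rise in luminescence from relieved DAX1 repression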
# Target sequence (P51843 207-470 limits assumed): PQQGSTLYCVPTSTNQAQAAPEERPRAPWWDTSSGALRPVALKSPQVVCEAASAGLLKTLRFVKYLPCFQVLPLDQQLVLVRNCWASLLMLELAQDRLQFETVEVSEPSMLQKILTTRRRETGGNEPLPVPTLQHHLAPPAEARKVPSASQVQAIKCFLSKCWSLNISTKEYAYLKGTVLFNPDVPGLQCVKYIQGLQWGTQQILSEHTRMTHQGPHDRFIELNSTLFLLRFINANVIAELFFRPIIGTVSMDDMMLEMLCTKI
# ssDAF-12 act – activators of S. stercoralis DAF-12 nuclear receptor. HEK293 ssDAF-12/GRIP1 lit1-tk-luc reporter, luminescence; % of 3 µM dafachronic acid response. activation, % at 6.8 µM. 370,000 tested, 1% active. AID 652126;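 active = activation above the mean over all tested compounds plus 3 SD, cut at about 0.9% in these data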
# DAX1 inh-2 – DAX1 (NR0B1) inhibition, primary screen; HEK293T StAR-luciferase reporter, SF-1/DAX-1 repression relief; inhibition, % at 6.8 µM; 370,000 tested, 1.1% active;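 active = inhibition above the mean over all tested compounds plus 3 SD, cut at about 3.6% in these data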;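 note: higher inhibition means more luminescence from relief of DAX-1 repression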
# Numbers stand for hits; n = inactive; x = no result shown. Rows were chosen to be rich in hits. Some 4.1% of all compounds tested hit in one or more screens of this group.
SMILES,hgDAF-12 ag,hcDAF-12 act,DAX1 inh-1,ssDAF-12 act,DAX1 inh-2
O=C1CN(c2ccccc2)C(=S)N1C(=O)c1ccc(Br)cc1,14,n,7.7,n,n
CC(NC(=O)CN1C(=O)NC2(CCCCCC2)C1=O)c1ccccc1Cl (centres undefined),n,n,n,1.1,n
COc1ccc(C(=O)OCC(=O)c2c[nH]c3ccccc23)cc1OC,n,n,n,n,n
Cn1c(=O)c(-c2cc(=O)[nH][nH]2)c(O)c2ccccc21,n,6.2,x,n,n
CC(C)(C)c1ccc(OCc2ccc(C(=O)NN)o2)cc1,n,n,n,n,n
Cn1cccc1C(=O)N1CCN(S(=O)(=O)c2ccc([N+](=O)[O-])cc2)CC1,n,n,x,n,n
COc1ccc(-c2nc(-c3ccc(O)cc3O)cs2)cc1OC,12,n,n,n,n
O=C(OCCO)c1c(C2=CCCCC2)oc2c1C(OCCO)CCC2 (centres undefined),n,n,x,n,n
COC(=O)c1cc(-c2ccc(C(C)=O)cc2)c(=O)n2c1CCC2,n,n,x,n,n
C[C@H](O)[C@@H]1CN2CCc3c([nH]c4cccc(-c5ccccc5)c34)[C@@H]2C[C@@H]1N(C)C(=O)c1ccco1,n,n,x,n,n
CCn1c(=O)cc(SCC(=O)N2CCCCC2)c2ccccc21,n,n,n,n,n
O=c1[nH]ncc(N/N=C\c2cccnc2)c1Cl,n,n,5.2,n,n
Cc1cc(C)cc(-c2c(C(=O)c3ccccc3)[nH]c(N)c2C(=O)NCCc2c[nH]c3ccccc23)c1,n,n,x,n,x
O=C(NCC1COCCO1)C1CCN(S(=O)(=O)c2cccs2)CC1 (centres undefined),n,n,x,n,n
Cc1ccsc1C(=O)OCC(=O)NC1CCCCC1,10.8,n,n,n,n
COC(=O)[C@]12C[C@H](CC(=O)NCCCN3CCCC3=O)C(=O)N(Cc3cccc4ccccc34)C1=C[C@H](C(C)C)O[C@@H]2C1CC1,n,n,x,n,n
Cc1csc2ncc(C(=O)Nc3cccc(C(F)(F)F)c3)c(=O)n12,n,n,n,n,n
Cn1c(=O)cc(SCC(=O)N2CCN(C3CCCCC3)CC2)c2ccccc21,n,n,7.3,n,n
CC(=O)Nc1ccc(-c2ccnc3c2CC(C)(C(=O)NCc2cccc(Cl)c2)O3)cc1 (centres undefined),n,n,x,n,n
COc1cc2c(cc1NC(=O)C(C)OC(=O)c1ccc(S(=O)(=O)Nc3ccccc3Cl)cc1)oc1ccccc12 (centres undefined),n,5.8,n,n,n
Cc1cc(C)cc(NC(=O)c2cc3c(=O)n4ccccc4nc3s2)c1,n,n,n,n,n
Cc1ccsc1C(=O)NNC(=S)NC1CCCCC1,n,n,n,n,4.1
OC(c1ccccc1)(c1ccccc1)C1CCN(CCCOc2cccnc2)CC1,n,n,x,n,n
COC(=O)C1CN(Cc2ccccc2)CCS(=O)(=O)N1Cc1cn(Cc2ccc(Cl)cc2)nn1 (centres undefined),n,n,x,n,n
Cc1ccc(-c2nc3c4ccccc4ccn3c2Cc2ccsc2)cc1,n,n,x,1.4,n
SMILES,hgDAF-12 ag,hcDAF-12 act,DAX1 inh-1,ssDAF-12 act,DAX1 inh-2
Cc1cccc(NC(=O)CNC(=O)[C@@H](Cc2ccccc2)NC(=O)[C@H]2O[C@@H](n3ccc(=O)[nH]c3=O)[C@H](O)[C@@H]2O)c1C,n,n,x,n,n
COc1cccc(C(=O)NCc2ccc3c(c2)OCO3)c1OC,n,n,n,n,n
CSc1nc2ccc(NC(=O)c3ccc(F)c(F)c3)cc2s1,n,n,n,n,n
CC1CCC/C(=N/NC(=O)c2ccccc2-n2cccc2)C1 (centres undefined),n,6.1,n,n,n
COc1ccc(C(=O)NCCNC(=O)c2ccc(OC)cc2)cc1,n,n,n,n,n
O=C(N[C@H](C(=O)N1CCC[C@H]1C(=O)NC1CCCC1)c1ccccc1)c1ccc(Cl)c(Cl)c1,n,n,x,n,n
O=c1cccccc1NN=C1CCCCCC1,n,n,n,n,n
COc1ccc(S(=O)(=O)CCC(=O)N2CCN(c3ccc(C(C)=O)cc3)CC2)cc1,n,n,n,n,n
Nc1[nH]c(C(=O)c2ccc(Br)cc2)c(-c2ccc(Cl)cc2Cl)c1C(=O)NCCc1c[nH]c2ccccc12,n,n,x,1.1,n
CC(C)CNc1ccc2c(c1)OC[C@@H](CC(C)C)NS2(=O)=O,n,n,x,n,n
Nc1nc2ccc(Oc3ccccc3)cc2s1,11.6,n,n,n,n
O=C1OC(c2ccccc2)=C/C1=C/N1CCOCC1,n,n,n,n,n
CC1CCC(=NNC(=O)c2ccccc2-n2cccc2)CC1 (centres undefined),n,n,n,n,n
COc1ccc(-c2ccc(SCC(=O)N3CCOCC3)nn2)cc1,n,n,n,n,n
COc1ccc(CCNC2CC(=O)N(CCc3ccccc3)C2=O)cc1 (centres undefined),n,n,4.5,n,n
CCCCCC1=CCC/C1=N\NC(=O)c1ccc2c(c1)OCO2,11.6,n,n,n,n
O=C(NCCc1c[nH]c2ccccc12)C(=O)NCC1OCCCN1S(=O)(=O)c1cccs1 (centres undefined),n,n,n,2.2,n
COc1ccc(C=C2Cc3ccccc3C2=O)cc1,11,n,x,n,n
COc1ccc(OC(=O)N(C)C[C@@H]2OCc3cn(nn3)CCCC(=O)N([C@@H](C)CO)C[C@H]2C)cc1,n,n,n,n,n
CCNc1nc(-c2cc(C)n(Cc3ccco3)c2C)cs1,n,n,5.0,n,n
O=C(/C=C1\OCc2ccccc21)OCc1ccccc1,12,n,x,n,n
CCCCCCCCNC(=O)c1ccc(C)cc1,n,n,x,n,n
CCN(CC)c1ccc(NC(=O)C2CCCC2)cc1,n,n,4.6,n,n
CCOc1ccc(C(=O)NCC(=O)Nc2cc(C)ccn2)cc1OCC,n,n,n,n,n
Cc1ccc2c(c1)C1CS(=O)(=O)N(C3CCCC3)CN1C2 (centres undefined),n,n,x,n,n
SMILES,hgDAF-12 ag,hcDAF-12 act,DAX1 inh-1,ssDAF-12 act,DAX1 inh-2
Cc1cc(NC(=O)C(C)C)ncc1NC(=O)c1ccco1,n,n,5.9,n,n
COC(=O)C1C(c2ccccc2)NC(=O)NC1(O)C(F)(F)Cl (centres undefined),n,n,4.7,n,n
COc1ccc(N/N=C(\C#N)C(=N)N2CCOCC2)cc1,n,n,5.3,n,n
COC(=O)c1scc(C)c1N/N=C(\C)c1ccc(F)cc1F,n,5.8,n,n,n
NC(=O)c1ccccc1OCC(=O)Nc1ccc2c(c1)OCCO2,n,n,n,n,4.5
O=C(O)c1ccc(/C=C/c2nc3ccccc3c(=O)[nH]2)cc1,n,n,n,n,n
O=C(NC1CCCCC1)c1ccc(-c2cn[nH]c2)c2ccoc12,13,n,x,n,n
